ChEMBL document CHEMBL3988442, “University of Dundee, Small-Polar-MMV Screening Library” (2021)
Among all 48,000 compounds or so, about 13,000 (27%) showed an effect of 50% or more. Some of the results follow.

Tested on: Wolbachia pipientis
Assay: Anti-Wolbachia Cell-Based Screen
Type: functional
Set-up: scale not given: in the data most compounds retested in dose-response had high values
Conditions: 5 µM

Structure (SMILES) | Percent Effect [%]
O=C(NC1(c2cccc(F)c2)CCOCC1)c1ccccn1 | 10.14
O=C(O)C(F)(F)F.O=C(c1ccc(F)cc1)N1CCC2(CC1)CC(N1CCOCC1)C2 | 98.46
COc1cccc(-c2cnc3n2CCC32CCN(S(C)(=O)=O)CC2)c1 | -9.63
CC(C)=Cc1c(-c2ccccc2)ncn1CCN(C)S(C)(=O)=O | -6.043
N[C@H]1CN(C(=O)c2ccc3[nH]c(CO)nc3c2)C[C@@H]1c1ccccc1 | 103.3
CCNC(=O)[C@@H]1CCCN1[C@@H](C(=O)NC)C1CC1.Cl | 7.785
CN(CC1(CO)CCOCC1)[C@@H]1c2ccccc2C2(CCNCC2)[C@H]1O | 1.582
Nc1ncnc2c1ncn2[C@H]1CCN(Cc2ccsc2)CC[C@@H]1O | 125.5
NC(=O)C(NC1CCN(CC2CCCCC2)CC1)c1ccccc1 (stereo not given) | -8.499
O=C(NN1CCCc2ccccc21)c1c[nH]c(=O)[nH]1 | -8.796
NS(=O)(=O)CCNC(=O)c1ccc(OCc2ccccc2)nc1 | 5.557
CN1CCC(N[C@@H]2CO[C@H](CNC(=O)C3CCCC3)[C@H]2O)CC1 | -10.26
FC(F)(F)c1cccc(C2(CNCc3cc[nH]c3)CCOCC2)c1 | 2.692
COC(=O)[C@@H]1CN(C(=O)NC(C)C)CCN1S(=O)(=O)c1ccccc1 | -0.3484
Cc1ccc2nc(NCCCN3CCCCCC3=O)n(C)c(=O)c2c1 | 5.904
CC(C)c1nccn1C(C)C(=O)N1CCN(c2ccccc2Cl)CC1 (stereo not given) | -35.17
Cc1cc(C2CCCN(C(=O)c3cnccn3)C2)ccn1 (stereo not given) | -6.489
O=C(c1ccco1)N1CCC2(CCOC2)C1 (stereo not given) | 5.675
Cc1ccc(CN2CC(C(=O)NC(C)C)C3(CCOCC3)C2)s1.O=C(O)C(F)(F)F (stereo not given) | 1.411
COC(=O)N1CC2=CC(C)(C)COc3ccc(OC)c(c32)C1 | 125.4
CC1(C)CN(C(=O)Nc2ccc(Cn3cccn3)cc2)CCO1 | -0.352
CN1CCCN(S(=O)(=O)c2cnn(C)c2)c2cc(Cl)ccc21 | -13.02
CNC(=O)[C@@]12CCC3(CCN(S(=O)(=O)C4CC4)CC3)[C@@H]1CN(C(C)=O)C2 | 108
CNC(=O)CCCNCc1c(C)nn(CC(C)C)c1N(C)C | 0.5097
CC(=O)N1CCN(C(=O)c2cnc(OC(C)C)c(Cl)c2)CC1 | -40.95

Structure (SMILES) | Percent Effect [%]
CN(Cc1ccncc1)C1CC2(CCN(C(=O)c3ccnnc3)CC2)C1 | 2.338
Cc1cc(C)n(CCC2CC(=O)Nc3cc4[nH]ncc4cc32)n1 (stereo not given) | 5.657
CC(C)c1noc(-c2ccc(N(C)C3CCOCC3)nc2)n1 | 4.725
CC(=O)Nc1nc(C2CCN(CC(N)=O)CC2)cs1 | -6.255
CCn1cc(S(=O)(=O)N2CCC(C)Sc3ccccc32)cn1 (stereo not given) | -6.533
CCCC(=O)N(C)Cc1cccc(OC(C)C)c1 | 0.3075
CC(CN(C)Cc1cccc(-n2cccn2)c1)C(F)(F)F (stereo not given) | 100.7
CC(=O)N1CC2(CCN(C(=O)CO)CC2)c2cc(C)ccc21 | -15.84
CC(C)NC1CCc2c(ccc(=O)n2CCN(C)C)C1.O=C(O)C(F)(F)F.O=C(O)C(F)(F)F (stereo not given) | 8.884
CCCN1CCC(N(Cc2ncc(C)o2)C(C)=O)C1 (stereo not given) | 4.824
COc1ccc(C)cc1NC(=O)c1c(C)cn(C)c1CC(=O)O | 106.8
COc1cc(Cl)ccc1CNC(=O)N1CCC(n2cncn2)CC1 | 88.5
N#Cc1cccc(CNCCC(=O)N2CCc3sccc3C2)c1 | -10.34
CCCc1nc(C)c(C(=O)Nc2cccc(C)n2)s1 | 125.8
O=C(c1cc(Br)ccc1-n1cnnn1)N1CCCCC1 | 184.2
CCn1c(SC)nnc1C1CCN(C(=O)N2CCCC2)CC1 | 139.7
CN(CC(=O)N1CCCC1Cn1cccn1)C1CC1 (stereo not given) | -6.628
CN1CCCN(C(=O)c2nc3c(s2)CCCN3CC2CC2)CC1 | 15.57
CCn1c(CC2CCN(C(=O)c3cc(C(C)C)nn3C)CC2)n[nH]c1=O | 0.9199
O=C(Nc1cc(F)ccc1OCC1CCCO1)NC1CC1 (stereo not given) | 110.8
CNC(=O)[C@@H]1CCO[C@@H]2CCN(C3CCOCC3)C[C@@H]21.O=C(O)C(F)(F)F | -5.14
NC(=O)c1cc2c(nc1CCOCc1ccccc1)CCC2 | 91.73
CC(C)Cc1nc(CN2CCC(N3CCN(C)C3=O)CC2)no1 | -0.1019
Cl.NCCCNS(=O)(=O)Cc1ccc(Br)cc1 | -40.39
CN1C[C@@H](N)C[C@H]1C(=O)N1CCC(CCCc2ccccc2)CC1 | 99.37
